NPC1 prom act: activators of NPC1 promoter. Huh7 NPC1 promoter luciferase reporter, 24 h. actives 2.4% (n = 320,000). Potency, µM (titrated, usually from 9.22 µM), inactives show at the top dose activation, most hits filed as activators; further: % of control where 0% means no effect; nearly all actives have a fitted effect of over 60% in size
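In 1536-well qHTS, Huh7 cells harboring an NPC1 promoter–luciferase construct received compound for 24 h; activation was quantified by luminescence following luciferase reagent addition.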
ELG1 genotoxic: induces genotoxicity in HEK293T cells with luciferase-tagged ELG1; HEK293T ELG1-luciferase reporter, luminescence, 16 h; Potency, µM (highest dose often 46 µM), inactives show at the top dose activity change, positive = activation, usual class: activators; actives 1.3% (n = 330,000); AID 504466; further: % of control where 0% means no effect; nearly all actives have a fitted effect of over 60% in size
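16 hr compound incubation (37 °C, 5% CO2) of HEK293T cells carrying luciferase-tagged ELG1; luciferase then measured by ONE-Glo luminescence after 30 min at RT.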
FLuc counter: firefly luciferase modulation, counter-screen for miR-21 project; AID 588342; actives 6.9% (n = 360,000); P08659; purified FLuc, Km substrates, luminescence inhibition; Potency, µM (titrated, usually from 57.5 µM), without a hit: at the highest dose activity change, negative = inhibition, hits mostly inhibitors;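 further: plate controls were vehicle for no effect and reference inhibitor for full effect; nearly all actives have a fitted effect of over 55% in size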
Target sequence (P08659 whole entry, looked up): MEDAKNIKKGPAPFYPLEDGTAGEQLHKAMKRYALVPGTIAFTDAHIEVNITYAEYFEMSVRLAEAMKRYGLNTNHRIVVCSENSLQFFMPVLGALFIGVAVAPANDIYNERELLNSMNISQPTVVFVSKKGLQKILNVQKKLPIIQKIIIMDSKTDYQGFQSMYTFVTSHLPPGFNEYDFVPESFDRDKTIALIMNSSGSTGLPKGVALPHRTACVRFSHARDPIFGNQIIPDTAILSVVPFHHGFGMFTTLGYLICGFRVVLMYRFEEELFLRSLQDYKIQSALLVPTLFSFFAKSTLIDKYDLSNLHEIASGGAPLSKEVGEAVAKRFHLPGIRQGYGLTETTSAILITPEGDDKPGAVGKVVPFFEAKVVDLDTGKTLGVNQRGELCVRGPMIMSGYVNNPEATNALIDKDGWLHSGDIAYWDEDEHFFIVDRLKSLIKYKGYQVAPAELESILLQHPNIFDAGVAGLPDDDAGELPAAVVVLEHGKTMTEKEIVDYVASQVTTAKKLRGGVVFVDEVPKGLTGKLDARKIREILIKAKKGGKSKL
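Purified P. pyralis luciferase, 10 nM final, with Km-level 10 uM D-luciferin and 10 uM ATP in 50 mM Tris acetate pH 7.5, 10 mM Mg acetate, 0.01% Tween-20, 0.05% BSA; 6-point qHTS titration about 60 µM downward; luminescence read.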
Rab9 promoter act: activators of Rab9 promoter | Huh7 Rab9 promoter-luciferase reporter, luminescence, 24 h | Potency, µM (series often up to 9.22 µM), for inactives: at the top dose activation, negative = inhibition, most hits filed as activators | actives 2.8% (n = 320,000); further: % of control where 0% means no effect; nearly all actives have a fitted effect of over 60% in size
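Rab9 promoter-driven luciferase in stably transfected Huh7 cells; 1500 cells/well rested 2 h, exposed to compound in DMSO for 24 h at 37 °C, 5% CO2. Luminescence read 10 min after adding luciferase reagent at ambient temperature.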
SMN2 splice up: increases expression of the SMN2 splice variant; HEK293 SMN2-luciferase splicing reporter, luminescence, 30-36 h; Potency, µM (highest dose often 46.1 µM), for inactives: top-dose activity change, positive = activation, actives largely listed as activators; actives 2.8% (n = 210,000); AID 1458; further: % of control where 0% means no effect; nearly all actives have a fitted effect of over 55% in size
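HEK293 cells carry an SMN2 minigene-luciferase reporter in which exon 7 inclusion puts luciferase in frame. Cells were seeded at 2000 cells/well, attached for 10-12 hours, then exposed to compounds for 30-36 hours at 37C before ONE-Glo luminescence.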
Numbers without * were called inactive; ? = inconclusive; · = no result given; [ ] = dose if it differs, or a comment. Shown are actives, neighbours in structure and some others; about 7.4% of the full set was active somewhere. The call rests on the fitted dose curve; in most records, active means well fitted curve in the direction sought with a large enough effect; inconclusive means small, poorly fitted or top-dose-only effect, or another doubt; inactive means no such curve, though single readings can be large; an effect the other way counts as inactive or inconclusive. Potency means the concentration at half of the fitted maximal effect.

SMILES	NPC1 prom act	ELG1 genotoxic	FLuc counter	Rab9 promoter act	SMN2 splice up
Cc1cccc(NC(=O)c2oc3ccccc3c2NC(=O)c2cc(=O)c3ccc(C)cc3o2)c1	·	·	-1%	·	7%
Cc1cc(=O)[nH]c(S/C=C/c2ccccc2)n1	3.5µM*	21µM*	5.4µM*	?	11µM*
CCOC(=O)CSc1nc(-c2ccncc2)ccc1C#N	1.3µM*	?	?	0.4µM*	1.1µM*
Cc1nn(C)c2c1c(C(F)(F)F)cc(=O)n2C(C)C(=O)NCCc1ccccc1 (configuration not stated)	·	·	-6%	·	·
O=c1c2c(-c3ccccc3)csc2ncn1/N=C/c1c2ccccc2cc2ccccc12	-1%	-17%	-1%	3%	-15%
COc1cc(C(=O)Nc2ccc(C)c(S(=O)(=O)N(C)C)c2)ccc1OCC(=O)N1CCOCC1	13%	3%	3µM*	29%	·
Cc1cccc(C(=O)N/N=C/c2ccc(OCC(=O)N3CCCCC3)cc2)c1	1%	0%	15µM*	5%	-5%
Cc1ccc(-n2nc(CO)c(C(=O)NCCCc3ccccc3)n2)cc1C	·	·	5.4µM*	·	16%
O=C(CSc1nc(-c2ccc(F)cc2)[nH]c1-c1ccc(F)cc1)Nc1ccc2c(c1)OCCO2	·	·	?	·	-1%
Cc1ccc(/C=N/NC(=O)c2cc3c(s2)CCCC3)o1	3%	6%	-19%	1%	·
CN(C)/C=C1/C(=O)N(c2ccc([N+](=O)[O-])cc2)N=C1c1ccccc1	?	?	7.6µM*	?	10µM*
Cc1c2cccc(Sc3ccccc3)c2c2c3c(cccc13)[S+](c1ccccc1)C2 (configuration not stated)	·	·	·	·	-2%[9.22 µM]
O=C(N/N=C/C1CC=CCC1)c1ccccc1O (configuration not stated)	1%	10%	15µM*	-3%	-7%
CC1(O)/C=C\C=C(\CO)C2CC(C)(C)C2(O)CC1 (configuration not stated)	·	·	·	·	-2%
CC(=O)NS(=O)(=O)c1ccc(NC(=O)c2ccccn2)cc1	-6%	0%	-4%	-18%	0%
CCOc1ccc2nc(/N=C/c3nc(-c4ccc(Br)cc4)oc3O)sc2c1	9%	2%	-7%	17%	17%
Cc1ccc(N(CC(=O)Nc2ccc(C)c(F)c2)S(=O)(=O)c2c(C)n[nH]c2C)cc1	·	·	1%	·	-2%
Cc1cccc(NC(=S)NNC(=O)c2ccco2)c1	-3%	1%	?	1%	19%
Cc1ccccc1-c1nc(CS(=O)(=O)CC(=O)NCCCc2ccccc2)c(C)o1	·	·	-18%	·	-12%
CN(C(=O)c1ccco1)c1nc(-c2ccc(Cl)cc2)cs1	?	14%	6µM*	3.2µM*	·
O=C(Nc1ccc(Cl)cc1)N1CCSCC1	0%	1%	?	-8%	-7%
CCOc1ccc(OCC)c(Nc2cc(C)nc3ncnn23)c1	-9%	21µM*	-1%	-5%	11µM*
COc1ccc(/C(C)=N/Nc2ccccc2Cl)c(O)c1	0%	?	11µM*	0%	·
COc1ccccc1NC(=O)C(=O)Nc1ccccn1	4µM*	?	8.5µM*	3.2µM*	16µM*
CCCCCCc1ccc(-c2ncc(N)cn2)cc1	17%	?	12µM*	?	11µM*
SMILES	NPC1 prom act	ELG1 genotoxic	FLuc counter	Rab9 promoter act	SMN2 splice up
COc1ccccc1NC(=O)c1ccc2c(c1)OCO2	2.5µM*	10µM*	15µM*	4µM*	·
CN(C)c1ccc(/C=N\NC(=O)c2csnn2)cc1	0.89µM*	?	3.8µM*	0.63µM*	16µM*
COc1ccc(C(=O)Nc2ccccc2C(=O)O)cc1NC(=O)C(c1ccccc1)c1ccccc1	20%	4%	13µM*	22%	·
Nc1nc(CSC(=S)N2CCOCC2)nc(Nc2ccccc2)n1	?	21µM*	13µM*	3.5µM*	11µM*
COc1ccc(NC(=O)Nc2ccc3c(c2)CCC3)cc1OC	9%	8%	-5%	18%	13%
CCOc1ccc(NC(=S)NC(=O)c2c(Br)cnn2C)c([N+](=O)[O-])c1	8%	2%	6µM*	17%	3%
O=C(N/N=C\c1ccccn1)c1ccccc1O	0%	?	12µM*	13%	18%
O=C(Nc1nccs1)c1ccc(-c2ccc(F)cc2)o1	2.2µM*	?	2.1µM*	3.5µM*	11µM*
Cc1ccc(NC(=O)c2ccco2)c(NC(=O)c2ccccc2)c1	-2%	-1%	0%	5%	·
CCOc1ccc2nc(NC(=O)Cn3c(C)csc3=O)sc2c1	14%	12%	4.8µM*	7%	·
Cc1nc2nc(-c3ccccc3)[nH]n2c(=O)c1C	24%	?	?	?	?
Cc1ccc(NC(=O)Nc2nnc(N(C)Cc3ccccc3)s2)cc1	·	·	-9%	·	·
COc1ccc(-c2cn3cccnc3n2)cc1NC(=O)Nc1ccc(Cl)cc1	·	·	6µM*	·	·
COc1cc(NC(=O)Cn2ccn(Cc3ccccc3OC)c(=O)c2=O)cc(OC)c1	·	·	2%	·	·
CN(C)S(=O)(=O)c1cccc(C(=O)Nc2ccc3c(c2)CCC3)c1	1.3µM*	4µM*	1.7µM*	0.63µM*	·
CC(=O)Nc1ccc(N/C=C(\C=O)c2nc3ccccc3o2)cc1	-2%	1%	6%	19%	·
Cc1ccc(-n2ncc(C(=O)NC3CC3)c2C2CCN(C(=O)OC(C)(C)C)CC2)cc1	2%	1%	5%	-6%	·
O=C(C1CC1)N1CCc2cc(Br)cc(S(=O)(=O)N3CCN(c4cccc(C(F)(F)F)c4)CC3)c21	·	·	1%	·	-8%
CCC1CCc2nc3sc(C(=O)Nc4ccc(C)cc4)c(N)c3cc2C1 (configuration not stated)	·	·	-2%	·	-11%

Assay outcomes (PubChem)
